Here are results for 20 molecules from PubChem BioAssay (NCI).

Each structure is given as a SMILES string. About 79,000 compounds went through this panel and 15% of them were active in at least one assay; those are over-represented in the sample as a whole. Unmarked numbers belong to inactive results. Calls of active or inactive are those of the source. Rule as the data show it: active = growth inhibition above about 70%; inactive = the rest. Where a SMILES comes first, the peptide text is derived from it. [ ]: non-standard residue; d: D form. ξ: configuration not given here. ξPhe(4-N(CH2CH2Cl)2) = NC(Cc1ccc(N(CCCl)CCCl)cc1)C(=O)O; Aad = N[CH](CCCC(=O)O)C(=O)O

Assay [1] can be described thus: NCI Yeast Anticancer Drug Screen. Data for the rad50 strain (AID 155).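 Also: 0% = growth of vehicle-only cultures of the same strain.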 As to conditions: S. cerevisiae rad50 strain growth inhibition; at 50.0 µM; active compounds read high. The essentials: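 Growth of the mutant yeast was measured after compound exposure and referenced to vehicle-treated cultures.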
Assay [2] in a line: NCI Yeast Anticancer Drug Screen. Data for the mec2-1 strain (AID 157). As to conditions: S. cerevisiae mec2-1 strain, at 50.0 µM, active compounds read high. The essentials:
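Growth inhibition is read against vehicle-treated controls after compound exposure of the mec2-1 yeast strain, which is defective in DNA damage repair or cell cycle control.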

The nature of assay [3]: NCI Yeast Anticancer Drug Screen. Data for the sgs1 mgt1 strain (AID 161).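 Also: 0% = growth of cultures given vehicle only.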 As to conditions: S. cerevisiae sgs1 mgt1 strain, at 50.0 µM, active compounds read high. The essentials: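 Yeast cells carrying a defined DNA-repair defect were exposed to test compounds. Growth inhibition was measured relative to vehicle-treated controls.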
Assay [4] in a line: NCI Yeast Anticancer Drug Screen. Data for the cln2 rad14 strain (AID 165).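 Also: 0% = growth equal to vehicle treated cultures.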 As to conditions: S. cerevisiae cln2 rad14 strain, at 50.0 µM, active compounds read high. The essentials: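 Growth inhibition, relative to vehicle-treated controls, is the read-out. The test organism is a yeast strain with defined genetic alterations, cln2 rad14.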
Assay [5] is described as follows: NCI Yeast Anticancer Drug Screen. Data for the bub3 strain (AID 167). The conditions noted are these: S. cerevisiae bub3 mutant strain, at 50.0 µM, active compounds read high. The essentials:
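Whole-cell yeast assay. The mutant strain was incubated with compounds, and growth inhibition was determined by comparison with vehicle-treated cells.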

Assay [6] is described as follows: NCI Yeast Anticancer Drug Screen. Data for the mlh1 rad18 strain (AID 175). As to conditions: S. cerevisiae mlh1 rad18 strain growth inhibition; at 50.0 µM; active compounds read high. The essentials:
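Cells of a genetically altered yeast strain, deficient in DNA damage repair, were treated with compound. Their growth was then compared with that of vehicle-treated cultures to give inhibition.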

On to `OC1(c2ccccc2)C2CCN(CC2)C1CN1CCOCC1` (stereo not given), for which the growth inhibition in assay [1] was -23.6%; in assay [2] it was -30.7%; in assay [3], -20.6%; in assay [4] it was 4.05%; in assay [5] it was 13.3%; in assay [6], 7.95%.
Take `CNC1=C(C)C(=O)C2=C(C1=O)C(COC(N)=O)C1(OC)C3NC3CN21` (stereo not given): the growth inhibition in assay [1] is 58.8%; in assay [2] it was 53%; in assay [3], 52%; in assay [4], 60.6%; in assay [5], 31.4%; in assay [6], 83.8% (active).
As to `COc1cc(C(O)CN)cc(OC)c1OC` (stereo not given), the growth inhibition in assay [1] was -12.9%; in assay [2] it was 2.2%; in assay [3], -6.55%; in assay [4], -7.35%; in assay [5] it was -3.35%; in assay [6], -6.8%.
Consider `ClCCN(CCCl)c1cc(Cl)ccc1Oc1ccccc1`, for which the growth inhibition was -35.8% in assay [1]; -4.3% in assay [2]; 1.25% in assay [3]; -42% in assay [4]; 18.9% in assay [5]; -1.55% in assay [6].
As for `Cc1cc[n+](C)c(Cc2ccccc2)c1C`, the growth inhibition was -26.7% in assay [1]; -11.1% in assay [2]; -8.9% in assay [3]; -26.1% in assay [4]; -22% in assay [5]; -28.9% in assay [6].
For `O=P(c1ccccc1)(c1ccccc1)c1ccccc1.O=P(c1ccccc1)(c1ccccc1)c1ccccc1.O=S(=O)(O)O.[Fe]`, the growth inhibition is -8.3% in assay [1]; 3.45% in assay [2]; 9.35% in assay [3]; 17.6% in assay [4]; 23.6% in assay [5]; 8.2% in assay [6].
Consider `N#CCC#N`, for which the growth inhibition in assay [1] is -3.7%; in assay [2] it was -3.95%; in assay [3] it was 16.3%; in assay [4], -3.1%; in assay [5], 2.75%; in assay [6] it was -1%.
Turning to `CC(C)OP(=O)(OC(C)C)C(N(C)C)P(=O)(OC(C)C)OC(C)C.[Cl][Sn]([Cl])([Cl])[c]1ccccc1`, the growth inhibition in assay [1] is -10.9%; in assay [2], -10.2%; in assay [3], 2.1%; in assay [4], 28.8%; in assay [5] it was 7.85%; in assay [6] it was 1.5%.
In the case of `Cc1ccc(OP(=O)(Oc2ccc(C)cc2)Oc2ccc(C)cc2)cc1.Cc1ccc(OP(=O)(Oc2ccc(C)cc2)Oc2ccc(C)cc2)cc1.Cc1ccc(OP(=O)(Oc2ccc(C)cc2)Oc2ccc(C)cc2)cc1.Cc1ccc(OP(=O)(Oc2ccc(C)cc2)Oc2ccc(C)cc2)cc1.[Cr+3].[O-][Cl+3]([O-])([O-])O`, the growth inhibition in assay [1] was 0.95%; in assay [2], -2.2%; in assay [3] it was 0.15%; in assay [4] it was -3.05%; in assay [5], -4.35%; in assay [6], -3.55%.
Regarding `[CH3][Sn]1([CH3])[O]CC(COc2cc(Cl)c(Cl)cc2Cl)[O]1` (stereo not given), the growth inhibition in assay [1] is -22.4%; in assay [2], 6.65%; in assay [3], 2.95%; in assay [4] it was 5.35%; in assay [5], -10.1%; in assay [6] it was 4.5%.
In the case of `O=C(Cl)c1ccc[nH]1`, the growth inhibition is -0.95% in assay [1]; -13.9% in assay [2]; -13.7% in assay [3]; 21.1% in assay [4]; -25.6% in assay [5]; -0.15% in assay [6].
`O=[As]c1ccc2c(c1)NC(O)=CO2` (stereo not given): the growth inhibition in assay [1] was 21.9%; in assay [2], 38.6%; in assay [3] it was 20.7%; in assay [4] it was 27.9%; in assay [5] it was 20.4%; in assay [6] it was 32.5%.
Regarding `C=C(C)[C@H]1Cc2c(ccc3c2O[C@@H]2COc4cc(OC)c(OC)cc4[C@@H]2C3=O)O1`, the growth inhibition in assay [1] was 43.5%; in assay [2], 19.2%; in assay [3] it was 43.4%; in assay [4], 27.8%; in assay [5] it was 49.1%; in assay [6], 52.8%.
`Cc1cn([C@H]2CC3C(CON3C)O2)c(=O)[nH]c1=O` (stereo not given in full): the growth inhibition in assay [1] was 3.3%; in assay [2], 7.55%; in assay [3], 1.15%; in assay [4], -3.55%; in assay [5], -8.55%; in assay [6], -37.4%.
For `CN1CCN[C@@H]2CCCC[C@@H]21`, the growth inhibition in assay [1] is 11.2%; in assay [2], -5%; in assay [3], -10.2%; in assay [4], -7.8%; in assay [5], 5.65%; in assay [6] it was -11.6%.
For the molecule `Nn1cnnc1`, the growth inhibition in assay [1] is -12.9%; in assay [2], -7.95%; in assay [3] it was -9.7%; in assay [4] it was -9.35%; in assay [5], -3.05%; in assay [6], -16.2%.
Consider `CCOC(=O)C(Cc1ccc(N(CCCl)CCCl)cc1)NC(=O)C(CCC(=O)O)NC(=O)C(Cc1ccc(O)cc1)NC(=O)C(CCCC(=O)O)NC(=O)C(N)Cc1ccc(O)cc1` (stereo not given) (H-Y[Aad]YE[ξPhe(4-N(CH2CH2Cl)2)]-OEt; configuration not given here), for which the growth inhibition in assay [1] is 7.7%; in assay [2], 13.9%; in assay [3] it was -6.5%; in assay [4] it was 14.8%; in assay [5], 8.05%; in assay [6] it was 30.3%.
As to `NC(Cc1cccc(NP(=S)(NCCO)N2CC2)c1)C(=O)O` (stereo not given), the growth inhibition is -4.95% in assay [1]; 15.1% in assay [2]; 12.8% in assay [3]; -10.9% in assay [4]; 13.1% in assay [5]; 4.35% in assay [6].
Take `CCCC(=O)[O-].N.N.N.N.N.[Co+3].[O-][Cl+3]([O-])([O-])[O-]`: the growth inhibition in assay [1] is -23.8%; in assay [2], -2.3%; in assay [3], -41%; in assay [4], 8%; in assay [5], 1.7%; in assay [6] it was -21.9%.
On to `CCc1c2c(c(C)n1C)C(c1ccccc1)=NCC(=O)N2`, for which the growth inhibition was 8.1% in assay [1]; 21.1% in assay [2]; 21.7% in assay [3]; -7.1% in assay [4]; 13.4% in assay [5]; 3% in assay [6].
